Assay results taken from ChEMBL document CHEMBL4513216, “Probing the Open Global Health Chemical Diversity Library for Multistage-Active Starting Points for Next-Generation Antimalarials” (ACS Infect Dis, 2020).
Screen size: about 69,000 compounds; about 8,600 (12%) showed an effect of 50% or more. Shown is part of a subset that was picked to be rich in strong results.

The compounds below were run on Plasmodium berghei (assay: Screen against P. berghei liver stage (PbLuc), transformed with Luciferase, at 10uM). Conditions: tested at 10 uM.
Assay type: functional, HepG2

SMILES | INHIBITION [%]
COc1ccccc1C(O)CNC(=O)Nc1ccccn1 (centres undefined) | 35.9
CCc1ccc(C(=O)N2CC[C@H](Oc3cccnc3C)[C@@H](O)CC2)cc1 | 78.2
Cc1nn(C)c(C)c1-c1cnc(CC2CCNC2)cn1 (centres undefined) | -22.3
COc1ccc(C(=O)N2CC[C@](C)(O)[C@H](C)C2)cc1N1CCOCC1 | 54.4
COc1cccc(-c2noc(C3CCN(Cc4ccc(C)cc4)C3)n2)c1 (centres undefined) | 66.4
Cc1nnc(NCC2(c3ccccc3)CC2)c(C#N)c1C | 9.48
Cc1cnn(CC2CCCN2c2ncnc3ccsc23)c1 (centres undefined) | 47.7
Cc1noc([C@H]2COC[C@H]3CN(C(=O)Cc4ccccc4F)C[C@H]32)n1 | 12.7
COc1c(CNCc2cccc(Cn3ccnc3C)c2)c(C)nn1C | 43.3
CCc1ccc(NS(=O)(=O)c2cc3c(c(C(=O)O)c2)OCCO3)cc1 | 9.14
CCOC(C)c1noc(CN2CCN(Cc3ccno3)CC2)n1 (centres undefined) | 33.4
Cc1cnc(C)c(-c2cc(O)c3c(c2)CN(c2ncccn2)CCO3)n1 | 53
COc1ccc(C[C@H]2CN(C3CCOCC3)CC[C@H]2OCC2CC2)cc1 | -24.5
CSc1ccc(CCNC(=O)Cc2c(C)n[nH]c2C)cc1 | 40.3
C/C=C(\C)CN1C[C@H](NC(=O)CN2CCCC2=O)[C@@H](c2ccc(C)o2)C1 | 18.3
CC(C)(C)C(=O)NCCc1cc2nc(-c3ccncc3)ccn2n1 | 24.44
CN1CCn2c(-c3cccc(F)c3)cnc2C12CCN(CC1CC1)CC2 | 8.85
Cc1cc(C(=O)N2C[C@@H]3CC[C@H]2CN(C)C3)ccc1Cl | 18.2
Cc1cnc(C(=O)NCc2ccc3c(c2)CCCN3C)cn1 | 19.6
Cc1noc(C)c1-c1n[nH]c2c1CN(S(=O)(=O)c1ccsc1)CC2 | 39.4
Cc1ccc(CCNc2ncnc3sc4c(c23)CCNC4)o1 | -158
COc1cc2c(cc1CN1CCc3sccc3C1C)OCO2 (centres undefined) | 26.7
COc1ccc(CSc2nnc(N)n2C2CC2)cc1F | -16.3
CC(C)CCN(C)Cc1nc2c(cnn2C)c(=O)[nH]1 | -21.05
CC(NC(=O)C1=NN(C)C(=O)CC1)c1ccc(Cl)cc1 (centres undefined) | 20.9
CCCc1nnc(NCCc2noc(C3CC3)n2)o1 | 16.5

SMILES | INHIBITION [%]
O=c1cc(Cn2ccnc2)nc2n1CCCN(Cc1ccco1)C2 | 8.85
Cc1cnn(CCNCC(O)COc2c(Cl)cccc2Cl)c1 (centres undefined) | -32
O=C(O)c1cc(C2CC2)nc2c(Cl)cnn12 | 29.2
Cc1nnsc1CN1C[C@@H]2CC[C@H]1CN(Cc1ccccc1)C2 | 46.4
COc1cccc2c(=O)n(C3CCCNC3)cnc12 (centres undefined) | 61
CC(C)C(C)(C#N)NC(=O)CN1CCC(c2ccnn2CCO)CC1 (centres undefined) | -1.14
CN1CCC2(Cc3ccccc3CN(C(=O)CCN)C2)C1 (centres undefined) | 40
Cc1noc(C)c1CN1CCC2(COCc3cnc(N(C)C)nc32)C1 (centres undefined) | 1.9
CCc1ccc(CN2CCOC(Cc3cccc(F)c3)C2)nc1 (centres undefined) | 22
O=c1cc(Cn2ccnc2)nc2n1CCCN(Cc1cccs1)C2 | 53.4
CC(C)(C)C(=O)N1CC(=O)N(Cc2ccco2)CC(O)C1 (centres undefined) | 40.4
CN1CCN(C(=O)Cn2ccc3c(Cl)cccc32)CC1 | -13.6
Cc1ncc(CNC2CCc3nc(C(C)C)nn3C2)s1 (centres undefined) | 24.7
COC[C@@]12CCO[C@@H]1CCN(Cc1ccccc1OC)C2 | 51.2
O=C1N(Cc2ccc(F)cc2)CCCC12CCN(C1CCSCC1)C2 (centres undefined) | 33.3
Nc1cc(CCCNC(=O)NC2CCCC2)nn1-c1ccccc1 | -26.2
COCc1ccccc1NC(=O)c1ccoc1 | -80.7
CCc1nc(N)nc(NCCC(=O)N2CCCC2)c1C | 62.8
CS(=O)(=O)N1CCCCC12CCN(C(=O)c1ccccc1)C2 (centres undefined) | 61.8
CC(C)CCC(=O)N1CCN(C(=O)c2ccc3nccn3c2)CC1 | 24.2
Cn1cc(-c2cc(C(=O)N3CCOCC3)c3ccc(F)cc3n2)cn1 | -27.5
Cc1cc(C)n(CCCN(C)c2cc(C3CC3)ncn2)n1 | 8.7
CN(C)C1CCC2(CCN(Cc3cccnc3)CC2)c2ccccc21 (centres undefined) | 50.4
CN1CCOC(CNCCOc2ccc(C#N)cc2)C1 (centres undefined) | 71.1
Cc1cc(NC(=O)Cn2ncc(Br)c2C)no1 | 15.9
Cc1cnc(CN2CC=C(c3c[nH]c4ncccc34)CC2)o1 | 44.9

SMILES | INHIBITION [%]
CC(O)c1cn(Cc2ccccc2)nn1 (centres undefined) | -1.84
Cc1cnc(N2CC[C@H]3[C@@H]2CCC(=O)N3c2cccnc2)nc1 | 37.1
COCCNC(=O)CN(C)C(C)c1nc(C)no1 (centres undefined) | 58.5
O=c1[nH]c(NC2CCCC2)nc2nccc(-c3cccs3)c12 | 52.2
N#Cc1cccc(N2CCCC3(C2)CN(c2ncccn2)CCO3)n1 (centres undefined) | 42.3
COc1cccc(N2CCN(Cc3nccc(OC)c3OC)CC2=O)c1 | 11.2
Cn1nc(C(C)(C)C)cc1NC(=O)Cn1ccccc1=O | 54.3
COCc1ccccc1CNCc1c(C(C)C)nn(C)c1N(C)C | 20.85
Cn1cc(CNCC2(N3CCCCC3)Cc3ccccc3C2)cn1 | 78.1
O=C(NCCC1=CCCCC1)c1cc(-c2ccc(O)cc2)n[nH]1 | 52.6
Cc1ccc(C(=O)N2CC3(CCNCC3)c3cc(Cl)ccc32)cn1 | 5.04
CN(Cc1ccccc1NCc1cscn1)C(=O)c1cccs1 | 20.6
CC(C)N(CCS(C)(=O)=O)Cc1csc(Cc2ccc(Cl)cc2)n1 | 35
CC(=O)N(Cc1ncc(C)o1)C1CCN(Cc2ccc(F)c(F)c2)C1 (centres undefined) | 68.9
CC(C)c1nccn1C(C)C(=O)N1CCN(c2cnccn2)CC1 (centres undefined) | -6.28
Cc1cnc(-c2nc(C3CCCN(Cc4ccccc4C)C3)no2)cn1 (centres undefined) | 25.75
CC(CNS(N)(=O)=O)Oc1cccc(Cl)c1 (centres undefined) | 14.9
CC(C)n1ncc2c1NC(=O)CC21C(=O)Nc2c(Cl)ccc(Cl)c21 (centres undefined) | 73.6
COCCN1CCc2ccccc2NCCC1=O | 16.9
Nc1c(N2CCOCC2)ncnc1N1CCOCC1 | 50
CCN(Cc1cccc(-c2ccncc2)c1)S(C)(=O)=O | 29.6
CN(C)S(=O)(=O)CCCN1CCCC1c1noc(C2CC2)n1 (centres undefined) | -15.5
Cc1ccc(S(=O)(=O)NC(=O)CCc2cscn2)cc1Cl | 3.46
CCc1cnc(N2C[C@@H]3C[C@H](C(=O)N(C)C)[C@H](C2)O3)nc1 | -46.9
O=C(O)c1cnc(N2CCC(O)CC2)nc1COc1ccc(F)cc1 | 46.1
COc1cccc(CC2(C(=O)O)CCN(c3nccs3)CC2)c1 | 22.3

SMILES | INHIBITION [%]
O=S(=O)(CCC1CCCO1)NCc1ncc(-c2ccccc2)o1 (centres undefined) | 20
NC(=O)c1cc2c(nc1N1C[C@H]3OC(=O)N(C4CCCC4)[C@H]3C1)CCC2 | 5.05
CCc1ncc(CN2CCC(O)(c3ccccc3F)CC2)cn1 | 18.2
c1csc(CN2CC(c3nc(-c4cnccn4)no3)C2)c1 | -12.6
CC(=O)NC1CCCN(Cc2csc(-c3ncccn3)n2)C1 (centres undefined) | 35.4
CCC1CCCCN1Cc1nc2c(cnn2C)c(=O)[nH]1 (centres undefined) | 25.1
CCN(CC)S(=O)(=O)c1ccc(C(F)(F)F)cc1C#N | 27.6
Cc1cc(C)c2c(c1)C(CC(=O)O)C(=O)N2 (centres undefined) | 54.8
CCc1ccsc1C(=O)N1CCS(=O)(=O)CC1 | 53.7
O=C(NCCCn1cncn1)N1CCC(N2CCCCC2)CC1 | -17.167
CC(C)c1noc(C2CCN(S(=O)(=O)c3cccs3)CC2)n1 | 17.5
CCOCC1CN(Cc2ccsc2)Cc2cnn(C)c21 (centres undefined) | 36.2
COc1cccc(CC(=O)N2CCc3ncnc(NC(C)C)c3CC2)c1 | -4.55
CN(C)CCN1CCC2(CCN(C(=O)c3ccncc3)CC2)C1=O | 13.7
Nc1cc(C(=O)NCC2CCN(CCc3ccccc3)C2)ccn1 (centres undefined) | 37.2
CN(C)C(=O)COC1COC2(CCN(CC3CCOCC3)CC2)C1 (centres undefined) | 12.2
COc1ccncc1NC(=O)c1[nH]nc(C(C)C)c1Br | 31.1
CCc1ccccc1CN1CCn2nc(CNC(C)=O)cc2C1 | 22
COc1cccc(C2CCCN2C(=O)c2cc3c(nc2OC)CCC3)c1 (centres undefined) | -10.8
NC(=O)Nc1cccc(Oc2ccccn2)c1 | -1.58
c1cnc(-c2nc(CN3CCn4c(nnc4C4CC4)C3)cs2)nc1 | -0.219
CN(C)c1ccc(C(=O)NCc2csc(Br)c2)cn1 | 1.75
c1ccc(Cn2cccn2)c(CNCC2CNc3ccnn3C2)c1 (centres undefined) | 45.8
c1ccc(CCc2n[nH]c(C3CCC3)n2)cc1 | -31.9
CN(C)S(=O)(=O)N1CC[C@]2(O)CCN(c3cc(C#N)ccn3)C[C@@H]2C1 | 36.5
CS(=O)(=O)NCC1CCCN(C(=O)COCC2CC2)C1 (centres undefined) | 48.1
